This is part of a sample that, as a whole, favours compounds with a hit. Of some 83,000 tested, about 20% had one in any assay.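 Percent growth is the endpoint: 0 to 100 indicates growth inhibition (40 means 60% inhibition), 0 means no net growth, and negative values indicate cell death.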 A number with no mark means an inactive call. Active and inactive are the calls of the source. How the source made its calls: active means growth percent below 10; inactive means the rest.

Test systems include NCI-H23 lung; NCI-H226 lung; HOP-62 NSCLC; NCI-H460 lung; HOP-92 NSCLC; NCI-H522 lung; A549/ATCC NSCLC; 786-0 renal; COLO 205 colon; DU-145 prostate; K-562 leukemia; MALME-3M melanoma; MDA-MB-231 breast; RXF 393 renal; SF-268 CNS; SF-295 CNS; SF-539 CNS; UACC-257 melanoma; M14 melanoma.
Test in all cases: NCI-60 one-dose screen, 48 h (100 = growth as untreated, 0 = no growth, -100 = all killed)
Conditions in all cases: 10 µM unless noted

As for `CCc1ccc2nc(NC(=O)Cc3csc(NC(=O)c4ccco4)n3)sc2c1`, the growth is 85.1% with NCI-H23 lung; 72.6% with NCI-H226 lung; 86.3% in the experiment with HOP-62 NSCLC; 79% with NCI-H460 lung; -17.9% (active) in the experiment on HOP-92 NSCLC; 60.4% in the experiment with NCI-H522 lung. Further, the growth in the experiment with A549/ATCC NSCLC was 91.3%; with 786-0 renal it was 71.6%; in the experiment on COLO 205 colon it was 107%; in the experiment on DU-145 prostate it was 67%; with K-562 leukemia, 64.5%; in the experiment with MALME-3M melanoma it was 59.6%. The growth in the experiment on MDA-MB-231 breast was 67.9%; with RXF 393 renal it was 73.1%; in the experiment on SF-268 CNS it was 43.3%; in the experiment with SF-295 CNS it was 77.6%; with SF-539 CNS, 34.8%; in the experiment with UACC-257 melanoma, 101%. For the same compound, the growth with M14 melanoma is 96.7%.
On to `COc1ccc(OC)c(/C=C/c2nnc(Nc3ccccc3)o2)c1`, for which the growth in the experiment with NCI-H23 lung was 97.3%; with NCI-H226 lung, 89.7%; in the experiment with HOP-62 NSCLC it was 106%; with NCI-H460 lung, 97.2%; in the experiment with HOP-92 NSCLC, 62.5%; with NCI-H522 lung it was 82.3%. Moreover, the growth with A549/ATCC NSCLC is 96.5%; in the experiment on 786-0 renal it was 87.4%; in the experiment with COLO 205 colon it was 129%; in the experiment with DU-145 prostate, 93.3%; with K-562 leukemia it was 83.2%; with MALME-3M melanoma, 116%. Moreover, the growth is 95% in the experiment with MDA-MB-231 breast; 93.6% in the experiment on RXF 393 renal; 98.5% in the experiment with SF-268 CNS; 91.1% in the experiment with SF-295 CNS; 103% in the experiment with SF-539 CNS; 117% in the experiment with UACC-257 melanoma. For the same compound, in the experiment on M14 melanoma, the growth was 110%.
Turning to `CCCC1CCC(O)(C(C)(O)C(=O)NC2C(=O)N3NCCCC3C(=O)N(O)C(C)C(=O)N3NCCCC3C(=O)N3NCC(O)CC3C(=O)NC(C)C(=O)OC2C(C)C)OC1CC` (stereo not drawn), the growth with NCI-H23 lung is -85.9% (active); with NCI-H226 lung, -53.6% (active); in the experiment with HOP-62 NSCLC it was -76% (active); in the experiment with NCI-H460 lung it was -82.4% (active); in the experiment with HOP-92 NSCLC it was -61.5% (active); in the experiment on NCI-H522 lung, -25% (active). The growth was -66.4% (active) with A549/ATCC NSCLC; -78.6% (active) in the experiment on 786-0 renal; -89% (active) in the experiment on COLO 205 colon; -99% (active) in the experiment on DU-145 prostate; -61.6% (active) in the experiment on K-562 leukemia; -71.7% (active) with MALME-3M melanoma. Further, the growth in the experiment on MDA-MB-231 breast is -66.3% (active); in the experiment on RXF 393 renal, -54.3% (active); with SF-268 CNS, -82.1% (active); with SF-295 CNS, -85.3% (active); in the experiment with SF-539 CNS, -95.1% (active); with UACC-257 melanoma, -83.3% (active). Further, in the experiment on M14 melanoma, the growth was -60.9% (active).
`Cc1cccc2c1S/C(=C/c1ccc([N+](=O)[O-])cc1)C2=O`: the growth was 91.3% in the experiment on NCI-H23 lung; 86.6% in the experiment with NCI-H226 lung; 92.5% with HOP-62 NSCLC; 106% in the experiment with NCI-H460 lung; 105% with HOP-92 NSCLC; 93.1% with NCI-H522 lung. For the same compound, the growth is 106% in the experiment with A549/ATCC NSCLC; 106% in the experiment on 786-0 renal; 106% in the experiment on DU-145 prostate; 42.2% in the experiment on K-562 leukemia; 99.4% with MALME-3M melanoma; 103% with MDA-MB-231 breast. The growth was 140% with RXF 393 renal; 103% in the experiment on SF-268 CNS; 89.8% with SF-295 CNS; 101% with SF-539 CNS; 108% in the experiment on UACC-257 melanoma.
As for `CCOC(=O)c1c(C)oc2ncnc(N3CCN(C(=O)COc4ccc(C(C)(C)C)cc4)CC3)c12`, the growth in the experiment with NCI-H23 lung was 72.5%; with NCI-H226 lung, 66.5%; in the experiment on HOP-62 NSCLC, 90.8%; in the experiment with NCI-H460 lung, 91.4%; in the experiment on HOP-92 NSCLC, 62.9%; in the experiment with NCI-H522 lung, 77.9%. Further, the growth in the experiment with A549/ATCC NSCLC is 86%; in the experiment on 786-0 renal, 99.1%; with COLO 205 colon, 76.9%; in the experiment on DU-145 prostate it was 87.5%; in the experiment on K-562 leukemia, 53.5%; with MALME-3M melanoma it was 70.2%. Besides, the growth with MDA-MB-231 breast was 80.5%; in the experiment with RXF 393 renal, 92.1%; in the experiment on SF-268 CNS, 91%; in the experiment with SF-295 CNS it was 79.9%; in the experiment with SF-539 CNS it was 96.1%; in the experiment with UACC-257 melanoma it was 78.4%. Besides, the growth in the experiment with M14 melanoma is 74.5%.
Regarding `NCCNc1nc2ccccc2c2c(=O)c3cccc(F)c3sc12`, the growth in the experiment on NCI-H23 lung is 70%; with NCI-H226 lung, 78.5%; in the experiment with HOP-62 NSCLC, 58%; in the experiment on NCI-H460 lung, 13.8%; in the experiment on HOP-92 NSCLC, 59.9%; with A549/ATCC NSCLC it was 41.1%. The growth in the experiment with 786-0 renal was 76.7%; in the experiment with COLO 205 colon, 26.6%; in the experiment with DU-145 prostate, 37%; in the experiment on K-562 leukemia, 17.2%; in the experiment with MALME-3M melanoma, 88.4%; in the experiment with MDA-MB-231 breast, 44.7%. The growth in the experiment with RXF 393 renal is 83.3%; with SF-268 CNS, 61.6%; in the experiment on SF-295 CNS, 91.7%; in the experiment on SF-539 CNS, 59.2%; in the experiment on UACC-257 melanoma, 101%; with M14 melanoma it was 83.3%.
Take `CC1=NN(c2ccc(S(=O)(=O)O)cc2)C(=O)C1N=Nc1ccc(-c2ccc(N=Nc3ccc(OS(=O)(=O)c4ccc(C)cc4)cc3)c(S(=O)(=O)O)c2)cc1` (stereo not drawn): the growth in the experiment on NCI-H23 lung is 87.4%; in the experiment on NCI-H226 lung, 85.7%; in the experiment with HOP-62 NSCLC, 93.7%; with NCI-H460 lung, 96%; with HOP-92 NSCLC it was 41.1%; in the experiment on NCI-H522 lung it was 77.8%. Also, the growth in the experiment with A549/ATCC NSCLC was 99%; with 786-0 renal, 90.3%; with COLO 205 colon, 102%; in the experiment with DU-145 prostate, 107%; with K-562 leukemia, 94.4%; in the experiment on MALME-3M melanoma it was 108%. Further, the growth is 97.1% in the experiment with MDA-MB-231 breast; 61.7% in the experiment on RXF 393 renal; 100% with SF-268 CNS; 77.5% with SF-295 CNS; 85.1% with SF-539 CNS; 104% with UACC-257 melanoma. For the same compound, the growth in the experiment with M14 melanoma was 103%.
Turning to `COc1cc2oc(-c3ccc(O)cc3)cc(=O)c2c(O)c1-c1c(OC)cc(O)c2c(=O)cc(-c3ccc(O)cc3)oc12`, the growth in the experiment with NCI-H23 lung is 31.9%; in the experiment with NCI-H226 lung, 70.8%; with HOP-62 NSCLC, 27%; with NCI-H460 lung, 11.8%; in the experiment on HOP-92 NSCLC, 62.3%; with A549/ATCC NSCLC it was 69.8%. For the same compound, the growth was 48.8% with 786-0 renal; 67.5% with COLO 205 colon; 53.5% with DU-145 prostate; 44.5% in the experiment with K-562 leukemia; 63.2% in the experiment on MALME-3M melanoma; 48.5% in the experiment with MDA-MB-231 breast. Besides, the growth with RXF 393 renal was -44.1% (active); in the experiment with SF-268 CNS, 12.8%; in the experiment on SF-295 CNS it was 67.1%; with SF-539 CNS it was 18%; in the experiment with UACC-257 melanoma it was 91.5%; with M14 melanoma, 28%.
